A selection: hits, their analogues and other compounds. The true share with any hit is near 6.9%.
BAZ2B block = BAZ2B (human) inhibition; Q9UIF8; AlphaScreen BAZ2B-H3K14Ac peptide displacement; Potency, µM (highest dose often 114 µM), inactives show at the highest dose activity change, negative = inhibition, actives largely listed as inhibitors; 360,000 compounds, 4.4% hits; also: % is scaled to controls: 0 for no effect and ±100 for the full control effect; nearly all actives have a fitted effect of over 60% in size
Target sequence (Q9UIF8 whole entry, looked up): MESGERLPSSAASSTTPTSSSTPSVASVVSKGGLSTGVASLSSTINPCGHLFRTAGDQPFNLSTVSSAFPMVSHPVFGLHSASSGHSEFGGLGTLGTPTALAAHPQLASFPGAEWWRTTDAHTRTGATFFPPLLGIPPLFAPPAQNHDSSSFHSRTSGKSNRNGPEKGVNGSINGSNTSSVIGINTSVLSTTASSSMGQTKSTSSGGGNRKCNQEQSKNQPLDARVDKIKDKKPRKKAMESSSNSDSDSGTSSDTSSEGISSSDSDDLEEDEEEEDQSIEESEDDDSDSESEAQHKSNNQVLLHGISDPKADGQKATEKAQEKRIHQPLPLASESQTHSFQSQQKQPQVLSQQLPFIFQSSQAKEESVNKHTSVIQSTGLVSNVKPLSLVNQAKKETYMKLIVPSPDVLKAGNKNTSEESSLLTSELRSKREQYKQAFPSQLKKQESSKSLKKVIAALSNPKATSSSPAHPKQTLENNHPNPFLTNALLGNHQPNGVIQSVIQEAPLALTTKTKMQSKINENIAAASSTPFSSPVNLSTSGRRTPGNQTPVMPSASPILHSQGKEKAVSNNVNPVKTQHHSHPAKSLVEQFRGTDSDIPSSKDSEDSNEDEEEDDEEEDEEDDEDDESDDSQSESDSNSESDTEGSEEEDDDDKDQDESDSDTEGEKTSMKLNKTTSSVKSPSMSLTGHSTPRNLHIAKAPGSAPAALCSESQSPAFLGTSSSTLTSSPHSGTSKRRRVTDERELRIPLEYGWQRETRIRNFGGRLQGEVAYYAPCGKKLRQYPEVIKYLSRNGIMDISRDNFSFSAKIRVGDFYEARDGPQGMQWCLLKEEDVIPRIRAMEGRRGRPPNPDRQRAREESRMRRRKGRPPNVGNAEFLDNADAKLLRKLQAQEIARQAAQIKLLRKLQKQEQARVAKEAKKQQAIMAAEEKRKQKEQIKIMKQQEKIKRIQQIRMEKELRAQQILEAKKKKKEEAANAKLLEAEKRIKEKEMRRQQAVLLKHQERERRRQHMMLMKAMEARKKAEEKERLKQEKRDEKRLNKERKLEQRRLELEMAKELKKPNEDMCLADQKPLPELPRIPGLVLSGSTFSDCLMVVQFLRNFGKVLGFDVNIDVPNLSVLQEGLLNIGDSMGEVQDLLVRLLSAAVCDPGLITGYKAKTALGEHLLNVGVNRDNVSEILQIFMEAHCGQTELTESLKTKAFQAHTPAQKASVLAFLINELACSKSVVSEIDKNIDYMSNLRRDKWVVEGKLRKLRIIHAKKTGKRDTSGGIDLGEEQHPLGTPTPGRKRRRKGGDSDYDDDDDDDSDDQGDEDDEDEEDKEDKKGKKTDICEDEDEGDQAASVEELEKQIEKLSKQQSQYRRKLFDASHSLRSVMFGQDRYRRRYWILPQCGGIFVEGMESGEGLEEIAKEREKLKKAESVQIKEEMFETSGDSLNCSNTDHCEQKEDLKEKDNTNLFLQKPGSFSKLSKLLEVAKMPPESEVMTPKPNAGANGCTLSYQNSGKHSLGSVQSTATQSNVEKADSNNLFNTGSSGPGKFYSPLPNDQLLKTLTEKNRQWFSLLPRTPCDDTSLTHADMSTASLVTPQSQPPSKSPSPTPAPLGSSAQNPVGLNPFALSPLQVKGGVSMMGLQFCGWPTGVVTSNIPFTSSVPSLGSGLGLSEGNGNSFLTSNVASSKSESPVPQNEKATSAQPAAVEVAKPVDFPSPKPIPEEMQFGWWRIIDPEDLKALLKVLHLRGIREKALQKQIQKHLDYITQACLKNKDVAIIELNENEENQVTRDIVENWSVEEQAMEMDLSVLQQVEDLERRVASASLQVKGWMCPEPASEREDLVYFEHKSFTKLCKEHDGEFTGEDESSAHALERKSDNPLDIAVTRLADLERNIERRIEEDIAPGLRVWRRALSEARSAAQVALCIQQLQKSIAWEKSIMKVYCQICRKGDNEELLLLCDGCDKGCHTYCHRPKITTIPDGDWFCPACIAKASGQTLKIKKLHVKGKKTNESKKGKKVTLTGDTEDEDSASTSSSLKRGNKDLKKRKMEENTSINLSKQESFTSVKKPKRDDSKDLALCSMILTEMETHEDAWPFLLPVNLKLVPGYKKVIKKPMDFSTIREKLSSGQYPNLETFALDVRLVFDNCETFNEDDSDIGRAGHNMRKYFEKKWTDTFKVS
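AlphaScreen luminescence quantifies BAZ2B engagement of H3K14Ac peptide; the protein and biotinylated peptide are both at 50 nM final, buffer PBS pH 7.4 with 0.01% Tween-20, all steps at room temperature.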
L3MBTL1 inh = inhibitors of human L3MBTL1. AlphaScreen L3MBTL1–H3K9me1 peptide binding. AID 485360. Potency, µM (top dose mostly 57.1 µM), for the others: at the highest dose activity, negative = inhibition, actives largely listed as inhibitors. 230,000 compounds, 0.66% hits; also: % is scaled to controls: 0 for no effect and ±100 for the full control effect; nearly all actives have a fitted effect of over 60% in size
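AlphaScreen proximity signal between nickel-chelate acceptor and streptavidin donor beads (final 10 ug/mL) reports binding of 50 nM L3MBTL1 to 75 nM biotin-H3 K9me1 peptide; complex incubated with compounds 30 min at room temperature; cefsulodin titration as control.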
HP1b chromo inh = inhibitors of HP1-beta chromodomain binding to methylated histone tails; 390,000 compounds, 0.56% hits; Potency, µM (series often up to 114 µM), for the others: at the top dose activity change, negative = inhibition, hits mostly inhibitors; AlphaScreen HP1-beta / biotin-H3K9me3 peptide binding; also: nearly all actives have a fitted effect of over 70% in size
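AlphaScreen: HP1-beta (50 nM) preformed 30 min with biotin-H3(1-18)K9me3 peptide (50 nM) in PBS pH 7.4, 0.01% Tween-20. Compound added for 30 min at RT, then streptavidin donor/nickel chelate acceptor beads (10 ug/mL) for 30 min.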
VDR inh = blocks the human vitamin D receptor | P11473 | VDR-SRC2-3 peptide fluorescence polarization, 2 h | 400,000 compounds, 0.93% hits | Potency, µM, for inactives: max response, negative = inhibition, actives largely listed as inhibitors; also: % is scaled to controls: 0 for no effect and ±100 for the full control effect
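Inhibition of the VDR/SRC2-3 peptide interaction is quantified by fluorescence polarization. Compounds (23 nl, pintool) incubate with the reagents for 2 hours at ambient room temperature.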
JMJD2A Tudor = blocks the human JMJD2A Tudor domain. AlphaScreen JMJD2A-Tudor / H3K4me3 peptide binding. Potency, µM (highest dose often 114 µM), for the others: at the highest dose activity change, negative = inhibition, most hits filed as inhibitors. 390,000 compounds, 4.4% hits. AID 504339; also: % is scaled to controls: 0 for no effect and ±100 for the full control effect; nearly all actives have a fitted effect of over 50% in size
PLK1 PBD block = PLK1 (human) polo-box domain binding inhibition; P53350; Plk1 PBD binding of FITC phosphopeptide, fluorescence polarization; Potency, µM, without a hit: max response, negative = inhibition, actives largely listed as inhibitors; 360,000 compounds, 2.8% hits; AID 720504; also: series mostly up to about 57 µM; % is scaled to controls: 0 for no effect and ±100 for the full control effect; nearly all actives have a fitted effect of over 65% in size
* marks the source's active call; other numbers are inactive results; ? = inconclusive; · = no result shown; [ ] = remark or other dose. Calls follow the shape of the dose curve; as a rule, active = well fitted curve in the direction sought with a large enough effect; inconclusive = small, poorly fitted or top-dose-only effect, or another doubt; inactive = no such curve, though single readings can be large; an effect the other way counts as inactive or inconclusive. Potency is read from the fitted curve at half-maximal effect.

SMILES | BAZ2B block | L3MBTL1 inh | HP1b chromo inh | VDR inh | JMJD2A Tudor | PLK1 PBD block
O=C(N/N=C/c1ccncc1)c1cc([N+](=O)[O-])cc([N+](=O)[O-])c1O | ? | -10% | 24% | 3% | 79µM* | -17%
Cc1cccc(NC(=O)C(=O)NNC(=O)c2ccc(C(C)(C)C)cc2)c1 | 0% | · | 52% | -1% | -14% | -4%
Cc1ccc(-n2nc3c(=O)n(C(C)C(=O)NCCC4=CCCCC4)nc(C)c3c2C)cc1 (stereo unspecified) | -25% | · | 46% | -1% | 45µM* | -1%
O=C1C(Cl)=C(N2CCOCC2)C(=O)N1c1cccc(Cl)c1 | 33% | 8% | 76% | 25µM* | ? | -27%
COc1cc(Cl)c(NC(=O)c2cc3ccccn3n2)c(OC)c1 | -2% | · | 20% | 13% | -17% | ·
COc1ccc(S(=O)(=O)N2c3ccccc3OCC2CC(=O)O)cc1 (stereo unspecified) | -18% | · | 26% | ? | -36% | 21µM*
CCc1nnc(NS(=O)(=O)c2ccc(NC(=S)NC(=O)c3ccccc3)cc2)s1 | ? | -4% | -6% | -12% | ? | -25%
CCOc1ccc(NC(=O)Cn2c(=O)oc3cc(S(=O)(=O)N4CCC(C)CC4)ccc32)cc1 | -7% | · | 17% | -8% | -17% | ·
COc1ccc(C(=O)N2CCC[C@@]3(CCN(c4cccc(-c5ccccc5)c4)C3)C2)cc1 | · | · | · | 40µM* | · | ·
CS/C(=N\S(=O)(=O)c1ccc(N)cc1)NS(=O)(=O)c1cccs1 | -2% | 5% | 14% | -3% | 89µM* | -13%
CCC(=O)N1CCc2cc(S(=O)(=O)NCCC(=O)Nc3ccc(OC)c(Cl)c3)ccc21 | · | · | 35% | -9% | -7% | ·
CC(C)(C)NC(=O)NC(=O)CN1CCN(Cc2ccccc2)CC1 | · | -1% | 13% | -3% | -31% | 30µM*
O=[N+]([O-])c1cc2c(cc1C=Nc1ccccc1)OCO2 | ? | -4% | -34% | ? | ? | ?
COc1ccccc1-n1c(CNC(=O)c2ccco2)nnc1SCC(=O)Nc1cc(C)ccc1C | 6% | 5% | -19% | -27% | ? | 3µM*
O=S(=O)(c1ccc(-n2cnnn2)cc1)N1CCN(c2cccc(C(F)(F)F)c2)CC1 | 3% | · | 20% | 0% | -14% | ·
c1ccc(OCCCCN2CCCCC2)cc1 | 3% | 0% | 15% | 2% | -11% | 2%
Cc1ccc(CN2CCN(C(=O)C3CCCO3)CC2)cc1 (stereo unspecified) | 11% | 0% | 5% | -3% | -17% | -1%
Cc1cccc(C(=O)NNc2ncnc3c2cnn3-c2ccc(C)c(Cl)c2)c1 | 0% | · | 11% | 4% | -22% | ·
CSc1ncc(Cl)c(C(=O)Nc2cc(C(F)(F)F)ccc2Cl)n1 | -2% | · | 5% | 19% | -22% | ·
CC(=O)c1ccc(NC(=O)COCc2cc(-c3ccco3)on2)cc1 | -21% | · | 17% | 28% | ? | ·
Cc1cccnc1Nc1nc(-c2ccc(O)cc2O)cs1 | ? | -7% | -34% | -9% | 14µM* | 19µM*
COc1ccc(NC(=S)NCCc2c[nH]c3ccccc23)cc1 | 45µM* | -12% | -25% | -14% | -33% | -2%
Cc1cc(C)cc(NC(=O)CSc2oc(-c3cccs3)nc2S(=O)(=O)c2ccc(Br)cc2)c1 | 3% | · | 23% | 0% | 0% | ·
COc1cccc(OC)c1C(=O)Nc1nc(-c2ccccc2)cs1 | -10% | -12% | 36% | 0% | -20% | -5%
CCOc1ccccc1NC(=O)CSc1nc2c([nH]c3ccccc32)c(=O)n1-c1ccccc1 | 1% | · | 23%[57 µM] | 10% | -7% | ·
COc1ccc(N2CCN(CC(=O)Nc3nc4c(s3)CC(C)CC4)CC2)cc1 (stereo unspecified) | · | ? | ? | 4% | 50µM* | -2%
COC(=O)c1cc(S(=O)(=O)NCCN2CCN(c3ccccc3F)CC2)c[nH]1 | -16% | · | 8% | -20% | ? | 21µM*
O=C(O)c1cccc2c1C(=O)c1ccccc1-2 | -8% | 6% | 12% | -8% | -2% | -13%
